From the supplement of paper PMC9948646 come the findings set out here.

Values without a mark were called inactive.

This experiment has as its system gramicidin D channels in DC22:1PC lipid vesicles (bilayer-modifying potency). The experiment in a line: initial Tl+ fluorescence quench rate relative to no-drug control (NormRate, gramicidin monomer-dimer shift) (ratio (fold of control)); higher = stronger bilayer-modifying effect (equilibrium shifted toward conducting dimers), active = 1.5 or more. The settings on record: 10 µM; lipid concentration 50 µM; temperature: 25 °C. As for the experimental part: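 Stopped-flow fluorescence quench assay: ANTS-loaded DC22:1PC large unilamellar vesicles doped with gramicidin D (1:2000), 50 µM lipid, equilibrated 10 min with 10 µM drug (0.1% DMSO), mixed with Tl+ quench buffer at 25°C. Initial quench rate (Tl+ influx) was fitted with a modified stretched exponential and normalised to the no-drug control rate (NormRate); duplicates from two independent LUV preparations (triplicates for 7 drugs).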
On to `Nc1ncnc2c1c(-c1cnc3ccccc3c1)nn2CC1CCNCC1`, for which the “initial Tl+ fluorescence quench rate” value is 1.07.
Take `CCCCS(=O)(=O)Nc1ccc2cnn(C)c2c1`: the “initial Tl+ fluorescence quench rate” value was 1.36.
Under `C[C@H]1C[C@@H]1C(=O)NC1CCN(CC2(c3ccccc3)CCCCC2)CC1` stands 1.06.
Under `COc1cc(CN2CCC3(C=Cc4ccccc43)CC2)cc2c1OCO2` stands 2.43 (active); under `NS(=O)(=O)c1cccc(-c2ccc3ncc(N4CCOCC4)nc3c2)c1`, 1.41.
`Nc1ncnc2c1ncn2[C@@H]1O[C@H](COS(=O)(=O)NC(=O)c2ccccc2O)[C@@H](O)[C@H]1O`: the “initial Tl+ fluorescence quench rate” value was 1.02.
Take `COC[C@H](C)NC(=O)CSc1ncnc2sc(-c3ccccc3)cc12`: the “initial Tl+ fluorescence quench rate” value was 1.33.
Then `Cc1cc(O)nc(-n2nc(C)cc2C)n1`, with 1.04; and `Cc1ccc2c(c1C)NC(=O)[C@@]21NN=C(c2ccccc2)S1`, with 1.38.
Then `O=C(Nc1nnc(S)s1)c1cc(Br)ccc1Cl`, with 1.2; and `O=C(Nc1cccnc1)c1c(O)c2cccc3c2n(c1=O)CC3`, with 1.07; and `COc1cc(Br)cc2cc(C(=O)Nc3cccc(C(F)(F)F)c3)c(=O)oc12`, with 1.05.
Under `CC(C)(C)c1cc(C(=O)N2CCN(c3nccnc3C#N)CC2)n(Cc2ccccc2)n1` stands 1.21; under `Nc1nccc2ccc(-c3ccc4nccn4c3)cc12`, 1.17; under `N#Cc1nc(-c2ccccc2F)oc1NCCc1ccccc1`, 1.04.
